Test results from the supplement of paper PMC9877034.
Where a name gives a salt, the structure may show the parent alone. In all, about 1,000 compounds were measured (“cFRET/donor change relative to DMSO, normalised to beta-lapachone positive control (supercomplex I-IV assembly)”: median about 0.18, lowest 2% from about -1 on). Only a selection was taken, and the lowest values are over-represented in it overall.

These molecules were tested on C2C12 (NDUFB8-AcGFP / COX8A-DsRed-Monomer FRET reporter) (assay: cFRET/donor change relative to DMSO, normalised to beta-lapachone positive control (supercomplex I-IV assembly) (fraction of beta-lapachone effect); higher = more respiratory supercomplex assembly). Conditions: 40 µM; 24 h.
Method: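 Cells were treated with 40 uM compound for 24 h and imaged on an IN Cell Analyzer 6000. Corrected FRET was divided by donor signal (cFRET/donor) and measured in two replicate experiments. The score is (mean cFRET/donor of compound - mean DMSO) / (mean beta-lapachone 40 uM - mean DMSO). Compounds flagged for prominent cell death, abnormal morphology or decreased cell number were excluded.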

With `Cc1c2ccncc2c(C)c2c1[nH]c1ccccc12` [Ellipticine] as the molecule, how does the cFRET/donor change read?
Its cFRET/donor change is -2.44.

`NC(CCP(=O)(O)O)C(=O)O` (racemic) [(±)-2-Amino-4-phosphonobutyric acid] was tested. Which cFRET/donor change did it give?
Its cFRET/donor change is 0.0445.

Which cFRET/donor change does the source give for `CN1CCC[C@@H]1Cc1c[nH]c2ccc(Nc3ncccc3[N+](=O)[O-])cc12` here?
The cFRET/donor change was 0.0254.

For `C#CCN[C@H](C)Cc1ccccc1` [R-(-)-Desmethyldeprenyl hydrochloride], which cFRET/donor change is on record?
Its cFRET/donor change is -0.331.

`C[N+](C)(C)CC#CCOC(=O)Nc1cccc(Cl)c1` was tested. Which cFRET/donor change did it give?
The cFRET/donor change was 0.565.
